Data: PubChem BioAssay (Tox21)
Where “and” joins values, the source holds several entries; their conditions need not be identical. Equal entries are not always repeated. Inconclusive results are not listed. Entries that show only a call come without a potency. Calls of active or inactive are those of the source. The call rests on the fitted dose curve; in most records, active means well fitted inhibition curve with a large enough effect in the repeat runs; inconclusive means weak or mixed curves; inactive means flat fitted curve, though single readings scatter.

Assay: qHTS assay to identify small molecule HDAC inhibitors (AID 1259364); further: nearly all actives have a fitted effect of over 45% in size
Conditions: HCT-116 HDAC-Glo I/II luminescence, 2 h; series mostly up to 92.4 µM
Excerpt: U.S. Tox21 Program National Center for Advancing Translational Sciences [NCATS] NIH Chemical Genomics Center [NCGC] U.S. Environmental Protection Agency [EPA] National Institutes of Environmental Health Sciences [NIEHS] National Toxicology Program [NTP] U.S. Food and Drug Administration [FDA] Tox21 Assay Overview: Histone deacetylases (HDACs) are a group of epigenetic enzymes that regulate gene expression by histone deacetylation. HDACs are capable of introducing epigenetic modifications and such aberrations contribute to the onset and progression of several human diseases, thus making HDACs a popular therapeutic target. For identifying endogenous class I/II HDAC inhibitors a homogenous, luminogenic HDAC I/II cell based assay was used to measure the relative activity of class I and II HDACs from cells. Wild type HCT-116 cells were used to screen Tox21 libraries for identifying class I/II HDAC inhibitors.
Tox21 Assay Protocol Summary: HCT-116 cells were dispensed at 1,500 per well in 5uL of culture medium into white solid bottom 1536-well plates (Greiner Bio-One, Monroe, NC) using a Multidrop Combi (Thermo Scientific, Waltham, MA) dispenser. The assay plates were incubated at 37 C and 5% CO2 for an overnight, and then 23nL of compounds dissolved in DMSO and positive control were transferred using a Pintool station (Wako, San Diego, CA). The assay plates were incubated at 37C and 5% CO2 for 2hr. After compound treatment, 4uL of HDAC-Glo reagent (Promega Corporation, Madison, WI) was added to each well of the assay plates using Flying Reagent Dispenser (FRD, Aurora Discovery, San Diego, CA) and incubated the assay plates at room temperature for 30min. The luminescence signal was quantified using a ViewLux plate reader (Perkin Elmer, Shelton, CT).
Potency means the concentration at half of the fitted maximal effect.

Structure (SMILES) | Potency
S=C1NCCN1 | inactive
CCOCN(C(=O)CCl)c1c(C)cccc1CC | inactive
CCC(C)c1cc([N+](=O)[O-])cc([N+](=O)[O-])c1O (stereo not given) | inactive
O=c1oc2ccccc2c(O)c1C(CC(O)c1ccc(-c2ccc(Br)cc2)cc1)c1ccccc1 (stereo not given) | inactive
c1cc(OCC2CO2)ccc1Cc1ccc(OCC2CO2)cc1 (stereo not given) | inactive
Nc1ccc(Cl)c(Cl)c1 | inactive
CCC(=O)O[C@H]1CC[C@H]2[C@@H]3CCC4=CC(=O)CC[C@]4(C)[C@H]3CC[C@]12C | inactive
Clc1nc(Cl)nc(Cl)n1 | inactive
COP(=O)(OC)OC | inactive
COc1ccc(C=O)cc1 | inactive
COP(=S)(OC)Oc1ccc([N+](=O)[O-])cc1 | inactive
C1=Cc2cccc3cccc1c23 | inactive
CCc1cccc(CC)c1N(COC)C(=O)CCl | inactive
O=C(Nc1ccc(Br)cc1)c1cc(Br)cc(Br)c1O | 6.83 µM (active) and 6.11 µM (active) and 6.68 µM (active)
CC(C)(OOC(C)(C)c1ccccc1)c1ccccc1 | inactive
CCOP(=S)(OCC)O/N=C(\C#N)c1ccccc1 | inactive
CC(C)Oc1cc(-n2nc(C(C)(C)C)oc2=O)c(Cl)cc1Cl | inactive
NNC(=S)NN | inactive
COP(=S)(OC)Oc1cc(Cl)c(Cl)cc1Cl | inactive
Brc1ccc(Oc2cc(Br)c(Br)cc2Br)c(Br)c1 | inactive

Structure (SMILES) | Potency
CCCCOCCOP(=O)(OCCOCCCC)OCCOCCCC | inactive
CCC(C)c1ccc(O)cc1 (stereo not given) | inactive
Nc1cccnc1 | inactive
CCN(N=O)C(N)=O | inactive
O=Cc1ccco1 | inactive
C#C[C@]1(O)CC[C@H]2[C@@H]3CCC4=CC(=O)CC[C@]4(C)[C@H]3CC[C@@]21C | inactive
CC1(C)C(C=C(Cl)Cl)C1C(=O)OC(C#N)c1cccc(Oc2ccccc2)c1 (stereo not given) | inactive
CCCCCCCCCCCOC(=O)c1ccccc1C(=O)OCCCCCCCCCCC | inactive
O=P(O)(O)CCCl | inactive
CCCCC(CC)COC(=O)c1ccc(C(=O)OCC(CC)CCCC)c(C(=O)OCC(CC)CCCC)c1 (stereo not given) | inactive
O=P(Oc1ccccc1)(Oc1ccccc1)Oc1ccccc1 | inactive
N[C@@H](Cc1ccc(N(CCCl)CCCl)cc1)C(=O)O | inactive
C[C@]12CCC(=O)C[C@@H]1CC[C@@H]1[C@@H]2CC[C@]2(C)[C@@H](O)CC[C@@H]12 | inactive
O=S(=O)(Oc1ccc(Cl)cc1)c1ccc(Cl)cc1 | inactive
O=[N+]([O-])c1c(Cl)c(Cl)c(Cl)c(Cl)c1Cl | inactive
Oc1c(Cl)c(Cl)c(Cl)c(Cl)c1Cl | inactive
CC(C)=CC1C(C(=O)OCc2coc(Cc3ccccc3)c2)C1(C)C (stereo not given) | inactive
c1ccc(N=Nc2ccccc2)cc1 | 30.6 µM (active)
O=C(O)CC[N+](=O)[O-] | inactive
O=C(O)C(F)(F)C(F)(F)C(F)(F)C(F)(F)C(F)(F)C(F)(F)C(F)(F)F | inactive
